# Assay outcomes from PubChem BioAssay.
# Only a sample is shown.
# aSyn UTR act: Activators via SNCA 5'UTR binding, MLPCN; alpha-synuclein 5'UTR reporter, activators screen; activity score, % (tested at 7.5 µM), hits read low; hit rate 7.1% among 300,000; AID 1814; in the data active = activity score below about -60%
# An asterisk follows results filed as active.
SMILES,aSyn UTR act
CN1CCN(/N=C/c2ccc(Br)cc2)CC1,-118*
O=[N+]([O-])c1cc(Cl)ccc1-c1nc(-c2ccncc2)no1,-143*
COc1ccc(NC(=O)C(=O)Nc2cccc3cccnc23)cc1OC,-114*
Cc1ccc(C)c(OCC(=O)Nc2cccc(C(=O)O)c2)c1C,-110*
CC(=O)c1sc(N/N=C/c2cccc(O)c2)nc1C,-338*
C/C(=N\Nc1ccc(C)c(Cl)c1)c1ccncc1,-77*
Cc1ccc(NC2=C/C(=N/S(=O)(=O)c3cccs3)c3ccccc3C2=O)cc1C,-155*
CCc1ccc2oc(-c3cc(N=Cc4cccc(OC)c4O)ccc3O)nc2c1,-146*
Oc1csc(Cc2nc(-c3ccc4ccccc4c3)cs2)n1,-236*
O=C(N=c1nc2ccccn2s1)c1ccccc1,-180*
CCSc1nnc(-c2ccc(OC)cc2)o1,-186*
O=C(Nc1ccc2ccccc2n1)C1CCCCC1,-144*
COc1cc(-c2nc3ccccc3s2)ccc1O,-222*
COc1ccccc1CCC(=O)Nc1ccc(C)cc1Cl,-160*
Cc1ccc2oc(Nc3nc(C)cc(C)n3)nc2c1,-163*
COCCn1c(C)cc(/C=C2/SC(=O)N(C(C)C(=O)OC)C2=O)c1C (stereo not drawn),-154*
COc1ccc(/C=C/c2cc(C(=O)O)c3ccccc3n2)cc1,81
O=C(N/N=C/c1c[nH]c2ccccc12)c1cc(-c2ccccc2)n[nH]1,-72*
O=C(CSc1ccccn1)Nc1nc2ccccc2s1,-63*
COc1ccccc1NC(=O)C(=O)N/N=C/c1ccc([N+](=O)[O-])s1,-138*
CN(C)c1ccc(/C=N/N=C/c2ccccc2O)cc1,-171*
COc1ccc(-c2cc(C(=O)NCC3CCCO3)c3cc(C)ccc3n2)cc1 (stereo not drawn),-67*
O=C1CCCC/C1=C/Nc1ccc(C(=O)O)cc1,-72*
O=C(Cc1ccc(Cl)cc1)NCc1ccccc1Cl,-66*
COc1ccc(NC(=O)n2ncc3c(C)cccc32)cc1OC,-165*
SMILES,aSyn UTR act
COc1ccc2oc(=N)c(C(=O)Nc3ccccc3Cl)cc2c1,-209*
Cc1ccc(NC(=O)Nc2ccc3c(c2)OCO3)c(Br)c1,-117*
C/C(=N\NC(=O)c1cc(-c2cccnc2)nc2ccccc12)c1ccc(O)cc1O,105
c1coc(CSc2ncnc3c2oc2ccccc23)c1,-91*
COc1cc(C(=O)Nc2ccc(N(C)C)cc2)cc(OC)c1OC,-99*
Cc1ccc(NC(=O)c2cn(-c3cccc(C)n3)cn2)cc1,-212*
Cn1c(COc2ccccc2Br)nc2ccccc21,-145*
CCCCCCCn1ccc(=N)cc1,56
Oc1ccc(Br)cc1/C=N/N1CCCCC1,-221*
Cc1ccc(NCC(=O)c2ccc(C)cc2)cc1,-125*
O=C1/C(=C/c2cccc3ccccc23)CCCc2ccccc21,-106*
CCOC(=O)Nc1ccc(Cc2ccncc2)cc1,-63*
c1ccc2sc(NC3=NCN(CC4CCCO4)CN3)nc2c1 (stereo not drawn),-86*
CCCCN1CN=C(Nc2nc3ccccc3o2)NC1,-136*
CN(C)S(=O)(=O)Oc1cccc(C(=O)Nc2ccc(Cl)cc2)c1,-129*
C/C(=N\OCc1ccc(C#N)cc1)c1ccccc1,-120*
COCC1CCN(Cc2nc(-c3ccc4c(c3)OCO4)no2)C1 (stereo not drawn),-114*
CCCNc1c(F)c(F)c2c(C)c3ccccc3nc2c1F,-80*
Cc1ccc(-c2nc3ccc(NS(=O)(=O)c4ccccc4)cc3[nH]2)o1,-174*
O=C(O)c1cc(N/N=C/c2ccc(-c3ccccc3)cc2)ccc1Cl,-202*
COc1cc(C(C#N)N2N=C(c3ccccc3)CC2c2ccccc2)ccc1O (stereo not drawn),-142*
CC1(C)CCCN(Cc2c(O)ccc3c(=O)c(-c4nc5ccccc5s4)c(N)oc23)C1,-125*
CCCC(=O)NC(=S)Nc1nc(-c2ccc(OC)cc2)cs1,-65*
Cc1ccc(Nc2nc(=O)c3cccnc3s2)cc1,-228*
COC(=O)c1cc(C(=O)Nc2nc3ccccc3[nH]2)cc([N+](=O)[O-])c1,-162*
SMILES,aSyn UTR act
COc1ccc(-n2ncc3c(SCC(=O)N4CCN(c5ccccc5OC)CC4)ncnc32)cc1,-74*
COc1ccc(NC(=O)c2cc(-c3ccccc3Cl)on2)cc1,-125*
Cc1cc(C)c2nc(N(CCCN(C)C)C(=O)C3=COCCO3)sc2c1,-91*
Cc1ccc(OCCSc2ncccn2)c(C)c1,-78*
O=C(NC(=S)Nc1nc2ccc(F)cc2s1)c1ccco1,-171*
O=C(Nc1ccccc1)c1ccc2ccccc2n1,-178*
COc1cccc(-c2noc(-c3cccs3)n2)c1,-75*
CC1C(=O)NN=C1C(=O)N/N=C\C(Br)=C\c1ccccc1 (stereo not drawn),-134*
Cc1ccccc1-c1noc(-c2ccc(Cl)cc2)n1,-192*
Nc1cccc(/C=C/c2ccncc2)c1,-68*
O=C(Nc1ccccn1)c1ccc(COc2ccccc2Cl)o1,-71*
COc1ccc(NC(=O)Cn2nnc(-c3ccccc3NS(=O)(=O)c3ccc(OC)cc3)n2)cc1,107
CC(C)c1cc(C(C)C)c(S(=O)(=O)N2c3ccccc3[C@]3(Br)C[C@H]4C(=O)N[C@@H](Cc5ccccc5)C(=O)N4[C@H]23)c(C(C)C)c1,65
Cc1ccc(C(=O)CSc2nnc3ccccn23)c(C)c1,-74*
COC(=O)c1cccc(NC(=O)Nc2ccccc2OC)c1,-65*
CCOC(=O)c1cccc(NC(=O)c2ccc(NC(=O)c3ccco3)cc2)c1,-67*
CNC[C@@H](Cc1ccccc1)NC[C@@H](CC1CCCCC1)NCCCc1ccccc1,125
c1ccc(CCNc2ncnc3sccc23)nc1,-86*
Cc1ccc(OCc2cn3cccnc3n2)cc1,-62*
Cc1c(NC(=O)c2ccc(-c3ccccc3)cc2)cccc1C(=O)O,-85*
Cc1ccc(NC(=O)c2snc3ccc(Cl)cc23)cc1C,-216*
Clc1ccc(-n2nnc(-c3cccnc3Cl)n2)cn1,-130*
COc1ccc(NC(=O)N2CCCCC2)cc1,-66*
CS(=O)(=O)Nc1ccc(C(=O)Nc2ccc3c(c2)OCCO3)cc1,-169*
O=C(Nc1ccc(Br)c(C(F)(F)F)c1)c1ccccc1,-90*
SMILES,aSyn UTR act
O=C(/C=C/c1ccccc1)/C=C/c1ccccc1,-112*
CCNC(=O)NC(=O)COc1ccccc1C#N,-89*
Clc1ccc(CSc2ccc(-c3ccccn3)nn2)cc1,-132*
Cc1c(-c2nc(-c3ccc(C(F)(F)F)cc3)no2)n(C)oc1=O,-82*
CCN(CC)S(=O)(=O)c1ccc2c(c1)nc(-c1ccccn1)n2C,-73*
COc1ccc(-c2c/c(=N\c3nc(-c4ccccc4)c(C)s3)c3ccccc3o2)cc1O,75
O=C(Nc1nncs1)c1cc2c(s1)CCC2,-132*
O=c1[nH]c(COc2ccc(Br)cc2Cl)nc2ccccc12,-167*
O/N=C/c1ccc(OCc2ccccc2F)c(Cl)c1,-92*
O=C(Nc1ccccc1[N+](=O)[O-])C1COc2ccccc2O1 (stereo not drawn),-221*
COc1cccc2cc(-c3ccccc3)c(=O)oc12,-113*
O=C(O)/C=C/c1ccc2ccccc2n1,-64*
Cc1ccccc1-c1ccc(C(=O)Nc2cccc(F)c2)o1,-128*
C=C(C)CN(CC)C(=O)CCc1nnc(CCCc2ccccc2)o1,-150*
CC(=O)c1c(C)[nH]c(C(=O)OCc2ccc(Br)cc2)c1C,-74*
